In PubChem BioAssay (NCATS) one finds Potency and outcome data, which are given here for 39 compounds.

Assay [1] deals with Voltage-gated inwardly rectifying potassium channel KCNH2 (Homo sapiens) (UniProt Q12809). The assay is described as follows: qHTS Assay for Small Molecule Inhibitors of the Human hERG Channel Activity (AID 588834).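 Further: lower thallium flux fluorescence means stronger hERG block; nearly all actives have a fitted effect of over 50% in size.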 Further: potency means the concentration at half of the fitted maximal effect. The note with it: U2OS BacMam hERG, FluxOR thallium flux fluorescence; series mostly up to 46.1 µM. In short, it runs like this:
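Measured: FluxOR fluorescence after thallium stimulation in U2OS cells transduced with hERG by baculovirus. Compounds pre-incubated around 10 min; medium Opti-MEM with 2% FCS. AC50 from Hill equation.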

Assay [2] addresses Luciferin 4-monooxygenase (Photinus pyralis) (UniProt P08659). The assay is described as follows: Biochemical firefly luciferase enzyme assay for NPC (AID 624030).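 Further: purified P. pyralis luciferase at 10 nM with luciferin and ATP substrate; nearly all actives have a fitted effect of over 70% in size.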 To be noted: purified P. pyralis luciferase, luminescence, 5 min; series mostly up to 58.6 µM. The method in brief:
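Counter-screen for direct inhibition of the luciferase enzyme by approved-drug library compounds, run at 10 nM enzyme in 50 mM Tris acetate (final). Luminescence was read within 5 min of enzyme-buffer addition and normalized to PTC124 versus DMSO (0%).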

A short description of assay [3]: S16 Schwann cell PMP22 intronic element firefly luciferase assay (AID 624032). Further: nearly all actives have a fitted effect of over 30% in size. Further: potency means the concentration at half of the fitted maximal effect. The note with it: S16 rat Schwann cells, PMP22 element FLuc, 24 h; series mostly up to 57.5 µM. In short, it runs like this: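 Rat S16 Schwann cells stably carrying a PMP22 intronic element-driven Fluc reporter were seeded overnight, then exposed to compounds for 24 h at 37 °C. Luminescence was normalized to PTC124 (positive control) and DMSO (0% activity).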

Assay [4] in a line: S16 Schwann cell viability assay (CellTiter-Glo assay) (AID 624031).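 Further: native untransfected S16 rat Schwann cells; cellular ATP luminescence as a viability measure; nearly all actives have a fitted effect of over 70% in size.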 The note with it: S16 rat Schwann cells viability, 24 h; series mostly up to 57.5 µM. The method in brief:
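Rat S16 Schwann cells without reporter constructs received compound or DMSO for 24 h at 37 °C under 5% CO2. Cellular ATP was then quantified by CellTiter-Glo luminescence, with vehicle wells defined as 0% activity and cell-free wells as reference.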
In general terms: Cellular ATP, detected with luciferase, serves as a proxy for viable cell number.

Assay [5] is described as follows: S16 Schwann cell PMP22 intronic element beta-lactamase assay (AID 624044; calls by dose curve; further: nearly all actives have a fitted effect of over 15% in size; further: potency means the concentration at half of the fitted maximal effect). To be noted: S16 rat Schwann cells, PMP22 element beta-lactamase FRET, 24 h; series mostly up to 38.3 µM. In short, it runs like this:
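Rat S16 Schwann cells with beta-Lac driven by a PMP22 intronic element, compound-treated 24 h at 37 °C. LiveBLAzer FRET B/G read: 460 nm normalized to potassium clavulanate vs DMSO; 535 nm FRET as viability; concentration-effect curves classified.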

Assay [6] deals with Glutaminase kidney isoform, mitochondrial (Homo sapiens) (UniProt O94925). Description: qHTS for Inhibitors of Glutaminase (GLS): LOPAC Validation (AID 624146). Further: nearly all actives have a fitted effect of over 60% in size. Further: potency means the concentration at half of the fitted maximal effect. The note with it: glutaminase enzyme activity inhibition; series mostly up to 46.1 µM. The method in brief: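 Two-point fluorescence kinetic (t0, 30 min RT) for hKGA; glutamate detected via glutamate oxidase–HRP–Amplex Red. Substrate: 1 mM L-glutamine solution; buffer 45 mM KH2PO4, pH 8.2.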
Sequence of Glutaminase kidney isoform, mitochondrial (Homo sapiens) (O94925 whole entry, looked up, canonical isoform): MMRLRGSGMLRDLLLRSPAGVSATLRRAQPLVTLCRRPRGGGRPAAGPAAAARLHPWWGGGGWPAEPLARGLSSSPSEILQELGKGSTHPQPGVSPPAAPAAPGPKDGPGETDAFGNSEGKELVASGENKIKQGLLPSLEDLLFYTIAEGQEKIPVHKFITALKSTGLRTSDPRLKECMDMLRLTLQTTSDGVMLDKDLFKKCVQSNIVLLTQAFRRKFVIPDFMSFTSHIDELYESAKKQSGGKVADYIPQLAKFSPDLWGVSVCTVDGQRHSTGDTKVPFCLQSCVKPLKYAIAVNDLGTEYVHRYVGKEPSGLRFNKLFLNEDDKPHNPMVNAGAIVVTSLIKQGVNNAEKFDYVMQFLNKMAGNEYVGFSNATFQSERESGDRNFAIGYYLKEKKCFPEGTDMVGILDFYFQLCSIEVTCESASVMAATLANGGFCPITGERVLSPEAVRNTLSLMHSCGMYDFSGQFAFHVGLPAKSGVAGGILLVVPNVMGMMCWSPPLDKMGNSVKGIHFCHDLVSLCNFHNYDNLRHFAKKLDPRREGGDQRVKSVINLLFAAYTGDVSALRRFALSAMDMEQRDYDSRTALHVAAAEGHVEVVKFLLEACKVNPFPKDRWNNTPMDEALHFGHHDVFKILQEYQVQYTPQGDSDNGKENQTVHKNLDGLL

Assay [7] is described as follows: qHTS of Trypanosoma Brucei Inhibitors: LOPAC Validation (AID 624147). The note with it: purified enzyme assay, luminescence, 45 min; series mostly up to 57.5 µM. In short, it runs like this:
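ADP (130 uM final) triggers the TbPYK reaction after compound addition; incubation is 45 min at room temperature. Kinase-Glo Plus is then added and luminescence imaged. Normalized data are fitted to concentration-effect curves.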
(Quantitative high-throughput screening tests each substance at several concentrations.)

Assay [8] addresses Glucagon-like peptide 1 receptor (Homo sapiens) (UniProt P43220). The assay is described as follows: qHTS of GLP-1 Receptor Agonists: LOPAC Validation (AID 624148).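 Further: higher luminescence signal means agonism.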 The note with it: GLP-1R agonist cell assay; series mostly up to 46.1 µM. The method in brief:
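HEK293 cells stably co-expressing a cAMP-responsive luciferase reporter and a hypersensitive GLP-1R were plated 12 h at 37 °C and exposed to compounds for 4-6 hr at 37 °C, 5% CO2. Luminescence was read 12 min after adding detection reagent.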

Assay [9] is described as follows: qHTS of Nrf2 Activators: LOPAC Validation (AID 624149). To be noted: Nrf2/ARE reporter cell assay; series mostly up to 46.1 µM. In short, it runs like this: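 ARE reporter activation measured in AREc32 firefly luciferase cells after 24 hr compound exposure; Steady-Glo luminescence.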

SMILES strings stand for the structures. Records with an inconclusive call do not appear. Some structures have more than one record in an assay (separate samples or runs), and their calls can disagree. Active and inactive are the calls of the source. Unless noted, the call rests on the fitted dose curve; in most records, active means well fitted curve in the direction sought with a large enough effect; inconclusive means small, poorly fitted or top-dose-only effect, or another doubt; inactive means no such curve, though single readings can be large; an effect the other way counts as inactive or inconclusive. Where a SMILES comes first, the peptide text is derived from it. [ ]: non-standard residue; d: D form. pGlu = O=C1CC[C@@H](C(=O)O)N1; Thz = O=C(O)[C@@H]1CSCN1

Sequence of Glucagon-like peptide 1 receptor (Homo sapiens) (P43220 whole entry, looked up): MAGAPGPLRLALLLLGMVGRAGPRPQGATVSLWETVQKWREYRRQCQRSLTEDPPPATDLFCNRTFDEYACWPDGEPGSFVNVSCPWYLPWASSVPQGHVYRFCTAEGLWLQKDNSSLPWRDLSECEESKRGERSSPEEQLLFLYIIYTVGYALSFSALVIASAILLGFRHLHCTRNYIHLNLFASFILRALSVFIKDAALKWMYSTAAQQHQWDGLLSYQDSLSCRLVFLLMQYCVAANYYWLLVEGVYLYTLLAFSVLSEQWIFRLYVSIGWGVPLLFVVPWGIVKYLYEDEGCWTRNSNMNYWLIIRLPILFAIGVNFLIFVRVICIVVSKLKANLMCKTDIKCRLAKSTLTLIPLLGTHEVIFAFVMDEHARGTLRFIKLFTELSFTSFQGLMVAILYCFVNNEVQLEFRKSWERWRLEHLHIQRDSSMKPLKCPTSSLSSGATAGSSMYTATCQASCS
Sequence of Voltage-gated inwardly rectifying potassium channel KCNH2 (Homo sapiens) (Q12809 whole entry, looked up): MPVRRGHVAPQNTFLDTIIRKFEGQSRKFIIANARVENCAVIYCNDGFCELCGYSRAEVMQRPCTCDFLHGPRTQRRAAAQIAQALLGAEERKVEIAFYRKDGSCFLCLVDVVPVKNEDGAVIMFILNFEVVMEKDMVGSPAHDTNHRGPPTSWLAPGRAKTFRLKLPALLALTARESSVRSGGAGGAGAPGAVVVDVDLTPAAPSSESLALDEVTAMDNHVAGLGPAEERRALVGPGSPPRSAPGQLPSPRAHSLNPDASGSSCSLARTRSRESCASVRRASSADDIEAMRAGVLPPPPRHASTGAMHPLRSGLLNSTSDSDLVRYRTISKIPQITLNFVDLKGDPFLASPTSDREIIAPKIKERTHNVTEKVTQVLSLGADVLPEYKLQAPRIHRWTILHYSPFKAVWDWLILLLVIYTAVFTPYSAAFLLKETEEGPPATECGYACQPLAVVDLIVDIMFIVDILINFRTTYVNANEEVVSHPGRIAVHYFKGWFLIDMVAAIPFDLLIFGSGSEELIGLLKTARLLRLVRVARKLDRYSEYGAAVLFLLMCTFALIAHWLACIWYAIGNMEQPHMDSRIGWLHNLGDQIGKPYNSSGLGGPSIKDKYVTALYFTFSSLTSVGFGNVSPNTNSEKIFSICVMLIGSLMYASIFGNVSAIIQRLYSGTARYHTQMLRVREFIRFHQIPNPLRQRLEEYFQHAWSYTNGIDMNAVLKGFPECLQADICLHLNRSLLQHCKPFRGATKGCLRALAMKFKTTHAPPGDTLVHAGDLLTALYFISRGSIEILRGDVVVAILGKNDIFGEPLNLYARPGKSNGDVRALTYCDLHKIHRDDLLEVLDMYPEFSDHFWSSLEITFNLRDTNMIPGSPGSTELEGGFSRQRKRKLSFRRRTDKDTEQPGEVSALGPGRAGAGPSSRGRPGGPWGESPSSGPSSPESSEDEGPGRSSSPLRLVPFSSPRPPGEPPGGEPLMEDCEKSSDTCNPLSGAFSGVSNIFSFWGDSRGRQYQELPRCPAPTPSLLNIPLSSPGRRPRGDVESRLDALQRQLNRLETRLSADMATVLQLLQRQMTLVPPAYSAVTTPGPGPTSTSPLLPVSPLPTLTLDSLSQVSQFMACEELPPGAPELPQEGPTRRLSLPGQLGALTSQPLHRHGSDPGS
Sequence of Luciferin 4-monooxygenase (Photinus pyralis) (P08659 whole entry, looked up): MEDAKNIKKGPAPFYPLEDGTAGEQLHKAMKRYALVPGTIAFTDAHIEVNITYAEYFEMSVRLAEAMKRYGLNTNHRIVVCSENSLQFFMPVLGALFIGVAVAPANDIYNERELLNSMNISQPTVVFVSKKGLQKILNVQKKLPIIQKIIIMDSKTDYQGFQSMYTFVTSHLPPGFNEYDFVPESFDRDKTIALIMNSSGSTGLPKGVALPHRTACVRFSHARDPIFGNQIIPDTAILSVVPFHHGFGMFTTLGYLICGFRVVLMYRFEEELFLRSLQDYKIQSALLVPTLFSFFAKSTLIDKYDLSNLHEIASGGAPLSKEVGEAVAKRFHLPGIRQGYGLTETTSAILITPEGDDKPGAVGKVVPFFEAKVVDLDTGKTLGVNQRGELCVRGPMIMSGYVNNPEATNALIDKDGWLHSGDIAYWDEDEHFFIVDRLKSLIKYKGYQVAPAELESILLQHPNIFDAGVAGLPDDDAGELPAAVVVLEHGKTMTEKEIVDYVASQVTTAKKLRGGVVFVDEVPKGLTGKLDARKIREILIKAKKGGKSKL

For `CCCC(=O)OC[C@@H](OC(=O)CCC)[C@@H](OC(=O)CCC)[C@H](Cn1c2nc(=O)[nH]c(=O)c-2nc2cc(C)c(C)cc21)OC(=O)CCC`, the Potency in [1] was 10 µM (active); in [3] it was 14.4 µM (active). Besides, the Potency entry in assay [2] is “inactive”.

Regarding `O=C1CC[C@@H](C(=O)N2CSC[C@H]2C(=O)O)N1` ([pGlu]-[Thz]-OH), the Potency entry in assay [1], in assay [2], in assay [4], in assay [3] and in assay [5] was “inactive” in each case.

As to `CCCCCCCCCCCCCCCCCC(=O)O`, the Potency result in assay [1], in assay [2], in assay [4], in assay [3] and in assay [5] was “inactive” in each case.

`O=c1[nH]c2ccccc2n1CCCN1CCN(C(c2ccccc2)c2ccccc2)CC1`: the Potency in assay [1] was 3.55 µM (active); in assay [3] it was 8.09 µM (active). Also, the Potency entry in assay [2] is “inactive”.

Turning to `Cc1ccccc1CNc1ncnc2c1ncn2C1OC(CO)C(O)C1O` (stereo not given), the Potency entry in [1], in assay [2], in assay [4], in assay [3], in [5] and in assay [6] was “inactive” throughout. In [7], the Potency entry is “inactive”. Besides, the compound was classed as inactive in assay [8] and in assay [9].

On to `COc1ccc(-c2cc(=S)ss2)cc1`, for which the Potency result in assay [1], in [4] and in assay [3] was “inactive” in each case.

With `Cc1ccc(C(=O)O[C@H](C(=O)O)[C@@H](OC(=O)c2ccc(C)cc2)C(=O)O)cc1` (tested in a mixture with another compound), the Potency entry in assay [1], in assay [6] and in assay [7] was “inactive” each time. In addition, the outcome in assay [8] and in assay [9] was inactive.

Turning to `Nc1ccc(O)c(C(=O)O)c1`, the Potency result in [1], in assay [4] and in assay [3] was “inactive” throughout.

`CCOc1ccc2nc(S(N)(=O)=O)sc2c1`: the Potency result in assay [1], in assay [4] and in assay [3] was “inactive” each time.

Take `COc1ccccc1CNCCCCCCNCCCCCCCCNCCCCCCNCc1ccccc1OC`: the Potency entry in [1], in assay [6] and in [7] was “inactive” each time. Also, the result in [8] and in assay [9] was inactive.

Consider `O=C(Nc1ccc(C(=O)O)c(O)c1)c1ccccc1`, for which the Potency result in [1], in [4], in [3] and in assay [5] was “inactive” in each case.

Turning to `CC(C(=O)O)c1ccc2c(c1)[nH]c1ccc(Cl)cc12` (stereo not given), the Potency result in [1], in [4] and in assay [3] was “inactive” throughout.

As to `CN1CC(=O)N/C1=N/C(=O)Nc1cccc(Cl)c1`, the Potency result in assay [1], in assay [2], in assay [6] and in [7] was “inactive” in each case. The result in [8] and in assay [9] was inactive.

`Cc1ccc(C(=O)c2ccc(CC(=O)O)n2C)cc1`: the Potency result in [1], in assay [4] and in assay [3] was “inactive” in each case.

For `N.N.O=C(O)C1(C(=O)O)CCC1.[Pt]`, the Potency entry in [1] and in [2] was “inactive” throughout. Also, the result in assay [8] and in assay [9] was inactive.

On to `CC(C)NC[C@H](O)COc1cccc2[nH]ccc12`, for which the Potency entry in assay [1], in [6] and in assay [7] was “inactive” in each case. Besides, the outcome in assay [8] was inactive.

On to `Nc1c(CC(=O)O)cccc1C(=O)c1ccc(Br)cc1`, for which the Potency result in assay [1], in assay [4] and in [3] was “inactive” in each case.

In the case of `O=C1O/C(=C/Br)CCC1c1cccc2ccccc12` (stereo not given), in [1], the Potency is 5.62 µM (active). Also, the Potency result in assay [6] and in [7] was “inactive” each time. In addition, the outcome in [8] and in assay [9] was inactive.

Take `C#CCN1C(C)=C(C(=O)OC)C(c2cccc([N+](=O)[O-])c2)C(C(=O)OCC)=C1C` (stereo not given): the Potency entry in [1], in assay [6] and in assay [7] was “inactive” throughout. Further, the compound was called inactive in [8] and in assay [9].

On to `CC1(C)CCC=[N+]1[O-]`, for which the Potency result in assay [1], in assay [6] and in assay [7] was “inactive” each time. For the same compound, the compound was classed as inactive in [8] and in assay [9].

`O=C(OCc1ccccc1)c1ccccc1`: the Potency result in [1] and in assay [3] was “inactive” in each case.

For the compound `Cc1c(Nc2ncccc2C(=O)O)cccc1C(F)(F)F`, the Potency entry in assay [1], in assay [4] and in [3] was “inactive” in each case.

Consider `C[N+](C)(CCCCCC[N+](C)(C)CCCN1C(=O)c2cccc3cccc(c23)C1=O)CCCN1C(=O)c2cccc3cccc(c23)C1=O`, for which the Potency result in assay [1], in assay [6] and in assay [7] was “inactive” throughout. In addition, the call in [8] and in assay [9] was inactive.

As to `Cc1nc2ccccc2n1Cc1ccc(Cl)cc1`, the Potency result in [1] and in assay [3] was “inactive” throughout.

`C#C[C@]1(O)CC[C@H]2[C@@H]3CCc4cc(O)ccc4[C@H]3CC[C@@]21C`: the Potency result in assay [1], in assay [4] and in assay [5] was “inactive” in each case. For the same compound, the Potency in [3] was 12.8 µM (active).

Turning to `O=C(/C=C/c1ccc(O)cc1)c1ccc(O)cc1O`, the Potency in assay [1] was 3.98 µM (active); in assay [6], 10 µM (active). Further, in assay [7], the Potency result was “inactive”. In assay [8], the compound was classed as inactive.

Take `CN1CCC[C@H]1c1cccnc1`: the Potency result in [1], in assay [6] and in assay [7] was “inactive” each time. The outcome in [8] and in [9] was inactive.

For `Oc1ccccc1O`, the Potency result in assay [1] and in assay [7] was “inactive” each time. Further, the Potency in assay [6] was 2 µM (active). Besides, the compound was classed as inactive in [8].

As to `CC(C)Cc1ccc([C@H](C)C(=O)O)cc1`, the Potency entry in assay [1], in assay [2] and in assay [7] was “inactive” each time. Moreover, the compound was classed as inactive in [8] and in [9].

With `Ic1ccc(N2CCN(Cc3c[nH]c4ncccc34)CC2)cc1`, in [1], the Potency was 1.12 µM (active). Moreover, the Potency entry in assay [6] and in assay [7] was “inactive” each time. For the same compound, the call in assay [8] and in [9] was inactive.

As for `CN(C)c1ccc(C(=C2C=CC(=[N+](C)C)C=C2)c2ccccc2)cc1`, the Potency in assay [1] is 7.08 µM (active); in [5], 3.98 µM (active). Further, the Potency result in assay [3] is “inactive”.

As for `CC(=O)SCC[N+](C)(C)C`, the Potency entry in [1], in assay [6] and in assay [7] was “inactive” throughout. Besides, the compound was classed as inactive in assay [8] and in assay [9].

In the case of `c1ccc2sc(SN3CCOCC3)nc2c1`, the Potency result in [1], in [4] and in assay [3] was “inactive” in each case.

`CN(C)C(N)=NCCC[C@H](N)C(=O)O`: the Potency entry in [1], in assay [6] and in [7] was “inactive” in each case. Besides, the result in assay [8] and in assay [9] was inactive.

`CC(=O)[C@]1(O)Cc2c(O)c3c(c(O)c2[C@@H](O[C@H]2C[C@H](N)[C@H](O)[C@H](C)O2)C1)C(=O)c1c(O)cccc1C3=O`: the Potency result in assay [1] and in assay [4] was “inactive” each time. The Potency in assay [5] is 0.398 µM (active).

With `c1cnc2c(c1)ccc1cccnc12`, the Potency result in assay [1], in assay [6] and in assay [7] was “inactive” throughout. The call in assay [8] and in assay [9] was inactive.

Consider `O=S(=O)(c1cccc2c(I)cccc12)N1CCCNCC1`, for which the Potency in [1] was 11.2 µM (active). Also, the Potency result in [6] and in assay [7] was “inactive” throughout. In addition, the result in [8] and in assay [9] was inactive.

On to `CCCCCCCCCCCC(=O)[O][Sn]([CH2]CCC)([CH2]CCC)[O]C(=O)CCCCCCCCCCC`, for which the Potency result in assay [1], in [4] and in assay [5] was “inactive” in each case. In [3], the Potency is 9.07 µM (active).

`CN1CCN(c2cc3c(nn2)Oc2ccccc2N3C)CC1`: the Potency result in [1] and in [4] was “inactive” in each case.
